TDP1 inh: TDP1 (human) enzyme inhibition; Q9NUW8; recombinant TDP1, AlphaScreen DNA substrate cleavage; Potency, µM (doses to about 130 µM), actives largely listed as inhibitors; 350,000 compounds, 0.28% hits; AID 485290; further: nearly all actives have a fitted effect of over 40% in size
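Signal: AlphaScreen proximity between streptavidin donor and anti-FITC acceptor beads on intact substrate. Reaction: Tdp1 1 nM, substrate 15 nM final, 5 min RT after 15 min compound preincubation.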
IL1B secr inh: blocks inflammasome-driven IL-1 beta release | THP-1 LPS/ATP IL-1B secretion, AlphaLISA, 16 h; stronger effect = lower value | activity change, % at 57.5 µM | 360,000 compounds, 4.7% hits; in the data active means activity change below about -50%; inconclusive means mostly about -30% to -49%
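THP-1 cells pretreated 1 hr with compounds (up to 57.5 uM final), then stimulated with LPS (250 ng/mL final) plus ATP (1.25 mM final); secreted IL-1B measured by AlphaLISA after 16 hr, decreased signal indicating inhibition.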
CtBP-E1A inh: inhibitors of CtBP/E1A interaction; AlphaScreen GST-E1A/His-CtBP binding, 1536-well; stronger effect = lower value; activity change, % (concentration not given with the values); 340,000 compounds, 0.49% hits; in the data active means activity change below about -65%; inconclusive means mostly about -30% to -63%
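In 5 uL wells, 23 nL compound meets equimolar GST-E1A and His-CtBP (5X stock 125 nM each) for 2 h, 37 °C. Beads (5X, 50 ug/mL) then 1 h, 37 °C, dark.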
DT40 TDP1 CPT: DT40-hTDP1 cell growth loss with CPT; 420,000 compounds, 12% hits; Potency, µM (titrated, usually from 46.2 µM), hits mostly inhibitors; AID 686979; chicken DT40 Tdp1-/-;hTDP1 cells + 20 nM CPT, ATP luminescence, 48 h; further: nearly all actives have a fitted effect of over 55% in size
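Chicken DT40 Tdp1-/- cells stably complemented with human TDP1 were seeded at 400 cells/well in medium containing 20 nM camptothecin, exposed to pin-transferred compounds, and grown at 37 °C for at least 48 hr. Viability was read as ATP luminescence.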
Six1-Eya2 blk: Six1/Eya2 interaction inhibition; Q15475+O00167; AlphaScreen GST-Six1/His-Eya2 binding, biochemical; stronger effect = lower value; activity change, % (test concentration not listed); 360,000 compounds, 0.56% hits; in the data active means activity change below about -65%; inconclusive means mostly about -30% to -63%
Target sequence (O00167 whole entry, looked up): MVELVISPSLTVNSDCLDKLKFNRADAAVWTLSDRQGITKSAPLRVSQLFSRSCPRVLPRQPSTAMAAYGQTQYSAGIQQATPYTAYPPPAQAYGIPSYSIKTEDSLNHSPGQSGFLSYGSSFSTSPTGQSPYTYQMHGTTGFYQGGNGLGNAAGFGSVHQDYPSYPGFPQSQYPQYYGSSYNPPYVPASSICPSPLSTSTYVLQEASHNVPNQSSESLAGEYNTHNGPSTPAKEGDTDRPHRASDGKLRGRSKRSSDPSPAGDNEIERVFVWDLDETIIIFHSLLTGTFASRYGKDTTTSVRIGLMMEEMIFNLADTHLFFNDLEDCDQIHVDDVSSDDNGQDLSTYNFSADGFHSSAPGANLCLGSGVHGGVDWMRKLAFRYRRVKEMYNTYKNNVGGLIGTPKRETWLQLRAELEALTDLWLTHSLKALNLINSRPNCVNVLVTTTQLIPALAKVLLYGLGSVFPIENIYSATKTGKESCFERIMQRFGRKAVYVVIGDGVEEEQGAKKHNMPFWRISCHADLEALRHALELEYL
Target sequence (Q15475 whole entry, looked up): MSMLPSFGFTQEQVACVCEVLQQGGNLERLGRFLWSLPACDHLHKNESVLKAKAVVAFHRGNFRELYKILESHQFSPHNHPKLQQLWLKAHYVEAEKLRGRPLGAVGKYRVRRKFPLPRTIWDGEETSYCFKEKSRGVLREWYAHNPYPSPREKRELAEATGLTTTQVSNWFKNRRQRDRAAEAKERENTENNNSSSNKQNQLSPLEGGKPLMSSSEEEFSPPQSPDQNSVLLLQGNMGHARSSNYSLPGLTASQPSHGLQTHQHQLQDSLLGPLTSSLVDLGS
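Six1/Eya2 binding was read as AlphaScreen signal after compounds were pinned into GST-Six1 plus His-tagged Eya2 (5X stock 250/500 nM) in pH 8.0 Tris/NaCl/TCEP buffer, beads added, then incubated 1 h, 37 C, dark.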
DT40 TDP1 no CPT: qHTS for Inhibitors of human tyrosyl-DNA phosphodiesterase 1 (TDP1): qHTS in cells in absence of CPT. 420,000 compounds, 15% hits. DT40 Tdp1-/- hTDP1 cells, no CPT, ATP luminescence, 48 h. Potency, µM (titrated, usually from 46.2 µM), actives largely listed as inhibitors; further: nearly all actives have a fitted effect of over 55% in size
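Camptothecin absent (DMSO only). Human TDP1-complemented DT40 knockout cells, 400 cells/well, 37 °C for minimum 48 hr; ATP measured via CellTiter-Glo, 30 min dark incubation, luminescence.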
A number is an active result; n = inactive; u = inconclusive; x = not tested or not shown; [ ] = remark or other dose. This is a sample that favours compounds with a hit; in the whole collection about 18% have one here. Unless noted, the call rests on the fitted dose curve; in most records, active means well fitted curve in the direction sought with a large enough effect; inconclusive means small, poorly fitted or top-dose-only effect, or another doubt; inactive means no such curve, though single readings can be large; an effect the other way counts as inactive or inconclusive.

SMILES | TDP1 inh | IL1B secr inh | CtBP-E1A inh | DT40 TDP1 CPT | Six1-Eya2 blk | DT40 TDP1 no CPT
CCOc1ccc(CNC(=O)c2ccc3nc(CC)c(CC)nc3c2)cc1 | n | x | x | 16.4µM | x | 18.4µM
CC(C)(C)C(=O)O/N=C(\N)c1ccc(Oc2cc(Cl)cc(Cl)c2)c([N+](=O)[O-])c1 | n | -61 | n | u | n | u
COc1ccc(NCC(=O)Nc2ccc(Br)cc2F)c(OC)c1 | n | u | u | u | n | 13µM
CC(C)c1nc2c(s1)CCc1onc(-c3cccc([N+](=O)[O-])c3)c1-2 | n | n | n | u | n | 23µM
Cc1cc(C)c2nc(N(CCCN(C)C)C(=O)c3ccc4c(c3)OCCO4)sc2c1 | n | -79 | u | 13µM | n | 16µM
COc1nnc(-c2ccc(N3CCCCC3)c(NC(=O)c3ccccc3Cl)c2)c2ccccc12 | n | x | x | 6.5µM | x | 6.5µM
Cc1c(NC(=O)Cc2ccc(Cl)cc2)cccc1-c1nc2cccnc2s1 | n | x | x | u | x | 16.4µM
COc1ccc(CN(C2CCCC2)S(=O)(=O)c2ccc(-n3cnnn3)c(OC)c2)cc1OC | n | -52 | n | u | n | u
CCOc1ccc(NC(=O)c2c(NC(=O)c3cccc(C)c3)sc3c2CCC3)cc1 | n[12.3 µM] | x | x | n | x | n
COc1ccc(-c2cc(=O)oc3cc(OCC(=O)N4CCOCC4)ccc23)cc1 | x | n | n | n | n | n
CC(NC(=O)CSC1=NCCS1)c1ccccc1 (stereo not drawn) | n | -55.1 | n | n | n | n
CCc1ccc(-c2n[nH]nc2C2=CC(=O)C[C@H](c3ccc(F)cc3)C2)cc1 | x | n | n | u | n | 2.9µM
Cc1sc2ncnc(SCC(=O)N(C(C)C)C(C)C)c2c1C | n | n | n | n | n | n
Cc1cccc(N2CCN(C(=O)c3ccc4c(c3)N(Cc3cccc(Cl)c3)C(=O)c3ccccc3S4(=O)=O)CC2)c1C | n | x | x | n | x | n
Cc1ccc(C)c(OCC(=O)Nc2ccccc2C(=O)N2CCN(C)CC2)c1 | n | n | n | n | n | n
OC(c1cccc(Cl)c1)c1ncc(-c2cccc3ccccc23)[nH]1 (stereo not drawn) | x | n | n | 21µM | u | 16µM
CCOC(=O)c1c(CN2CCCCC2)n(C)c2ccc(OC)c(S(=O)(=O)c3ccccc3)c12 | n | n | n | n | n | n
COc1cc(C2Oc3ccccc3C=C2[N+](=O)[O-])cc(OC)c1OC (stereo not drawn) | n | -104 | x | 3.3µM | n | 2.6µM
CC1CCC(N2CCN(S(C)(=O)=O)CC2)CC1 (stereo not drawn) | n | n | n | n | n | n
O=[N+]([O-])c1ccc(/C=N/Nc2ccc3ccccc3c2)o1 | n | n | u | u | u | n
CCOc1ccc(OCc2ccc(C(=O)N3N=C(C(F)F)CC3(O)C(F)F)o2)cc1 (stereo not drawn) | n | n | n | u | n | u
CC(C)Cn1cnc2c(c(-c3ccccc3)c(-c3ccccc3)n2Cc2ccco2)c1=N | n | -65.1 | n | 20.6µM | n | 18.4µM
CC1(C)CC(=O)c2cc(-c3nc(-c4ccccc4)cs3)c(=O)[nH]c2C1 | n | x | x | 9.2µM | x | 13µM
CC(=O)Nc1ccc(NC(=O)C(C)c2cccc(C(=O)c3ccccc3)c2)cc1 (stereo not drawn) | n | n | n | n | n | n
CN(C(=O)CSc1nnc(-c2ccc([N+](=O)[O-])cc2)o1)c1ccccc1 | n | x | x | 16µM | x | u
SMILES | TDP1 inh | IL1B secr inh | CtBP-E1A inh | DT40 TDP1 CPT | Six1-Eya2 blk | DT40 TDP1 no CPT
O=C(NCc1ccccc1)C(=O)Nc1nc(C23CC4CC(CC(C4)C2)C3)cs1 | n | n | n | 23µM | n | u
COc1ccc(-c2nn(CC(=O)Nc3ccc(Cl)c(Cl)c3)c(=O)c3ccccc23)cc1 | n | n | n | n | n | n
CCCOc1ccc(C(=O)Nc2ccc(NC(=O)c3ccccc3)c(C)c2)cc1 | n[12.3 µM] | x | x | u | x | 16.4µM
CC(=O)N1CCN(c2nc(-c3cccs3)nc3ccccc23)CC1 | n | -86 | n | n | n | u
CCN(C(=O)C(C)OC(=O)CCCNC(=O)c1ccc(Cl)cc1)c1ccccc1 (stereo not drawn) | n | n | n | u | n | 20.6µM
C/C(=N\Nc1cc(C)nc(NCc2ccccc2)n1)c1ccc([N+](=O)[O-])cc1 | n | n | n | 13µM | n | 9.2µM
CN1CCc2c(sc3c2C(=O)NC(c2ccc(C(C)(C)C)cc2)N3)C1 (stereo not drawn) | x | x | x | u | x | 13µM
COc1ccc(CCNC(=O)c2ccc3c(c2)N(Cc2cc(C)ccc2C)C(=O)c2ccccc2S3=O)cc1OC (stereo not drawn) | n | x | x | 9.2µM | x | 5.8µM
Cc1c(C(=O)OC2CCC(C)CC2)[nH]c2c1C(=O)CCC2 (stereo not drawn) | n | u | n | u | n | u
O=C(CN1CCCCC1)Nc1ccccc1NC(=O)CN1CCCCC1 | n | n | n | n | n | n
CCN1C(=O)[C@H]2[C@@H](c3ccc(C)cc3)N3C(=O)N(c4cccc(F)c4)C(=O)[C@@]3(CC)[C@H]2C1=O | x | n | n | u | n | n
O=C(Nc1nc2ccccc2s1)c1cccc(S(=O)(=O)N2CCc3ccccc32)c1 | n | n | n | n | n | 10µM
Cc1ccc(CCNC(=O)c2ccc3c(c2)N(Cc2ccccc2)C(=O)c2ccccc2S3=O)cc1 (stereo not drawn) | n | x | x | 16µM | x | 15µM
CCn1cc2nc(SCc3cccc(C(F)(F)F)c3)n(Cc3ccc(Cl)cc3)c(=O)c2n1 | n | x | x | 15µM | x | 8.2µM
CCOc1ccc2oc(=O)cc(CN3CCN(c4ccc(OC)cc4)CC3)c2c1 | n | x | x | u | x | 21µM
COc1ccc(C2CC(c3ccccc3)=NN2c2ccc(N)cc2)cc1 (stereo not drawn) | n | u | n | u | n | 21µM
O=C(CCCCCNC(=O)c1ccccc1)N/N=C/c1ccco1 | 39.8µM | n | n | n | n | n
COc1ccccc1NS(=O)(=O)c1ccc(C(=O)N2CCCC(C)C2)cc1 (stereo not drawn) | n | n | n | u | n | u
COC(=O)c1sccc1NC(=O)c1cccc(Cl)c1 | x | n | n | n | n | n
Cc1c2ccccc2nc2c(F)c(NCCO)c(F)c(F)c12 | n | -86.6 | n | u | n | u
CCOC(=O)c1cn(CC)c2cc(N3CCSCC3)c(F)cc2c1=O | n | n | n | n | n | n
CCc1cccc(N=c2c([N+](=O)[O-])nn(-c3ccc(Cl)cc3)n2O)c1 | n | n | u | 20.6µM | u | u
Cc1nnsc1S(=O)c1ccc(F)cc1 (stereo not drawn) | x | -50.3 | n | n | n | n
COc1ccc(C(CNC(=O)c2cc(S(=O)(=O)NCc3ccco3)ccc2C)N(C)C)cc1 (stereo not drawn) | n | n | x | n | n | u
COc1cc(NC(=O)c2nc3nc(C)cc(C(F)F)n3n2)c(OC)cc1Cl | n | x | x | n | x | n
C[C@H](NC(=O)OCc1ccccc1)C(=O)NNC(=O)[C@H](Cc1ccccc1)NC(=O)OC(C)(C)C | n | n | x | n | n | n
CN(C(=O)c1ccc2c(c1)N(Cc1ccccc1F)C(=O)c1ccccc1S2)C1CCCCC1 | n | x | x | u | x | 23µM
O=C(CSc1ccc(-c2nc3ccccc3[nH]2)cn1)Nc1ccc(S(=O)(=O)N2CCCC2)cc1 | n | n | n | u | n | 13µM
CC(C)(C)OC(=O)[C@H](CCCCN)NC(=O)c1nc[nH]c1C(=O)NCCCCCN | x | n | n | n | n | n
Cc1cnc(-n2ncc(C(=O)NCCN3CCOCC3)c2-c2cccs2)nc1-c1ccc(F)cc1 | x | x | x | n | x | n
